For 24 molecules, outcome results are on record in PubChem BioAssay AID720593 (Broad Institute, 2013).

Entries with a potency or affinity are not part of this list. The source made the active and inactive calls.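 Rule for the calls: active = falling viability curve whose half-maximal potency lies within twice the top valid tested dose; inconclusive = flat curve with moderate signal loss, or unreliable curve fit; inactive = the rest.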

The nature of the assay: ATP-based viability loss in HeLa cells – cell-based, CellTiter-Glo luminescence, dry powder, set 2, cytotoxicity control, dose response (AID 720593). The note with it: 72 h; series mostly up to 26 µM. For orientation: In ATP-based viability assays light output follows the ATP content of the culture.
For the molecule `Cc1ccc(C(=O)Nc2nc(-c3ccccn3)cs2)cc1S(=O)(=O)N1CCOCC1`, the molecule was classed as inactive. Consider `COC(=O)Cc1cc(=O)n(-c2nc3ccccc3[nH]2)[nH]1`, for which the molecule was called inactive. Under `CC1CCN(S(=O)(=O)c2ccc(C(=O)Nc3nnc(-c4ccccn4)o3)cc2)CC1` stands “inactive”; under `CC1CCN(S(=O)(=O)c2ccc(C(=O)Nc3nnc(C4=COCCO4)o3)cc2)CC1`, “inactive”; under `Cc1cccc(NC(=O)CSc2ccc(-c3ccccn3)nn2)c1C`, “inactive”. Under `Cc1ccc(C(=O)Nc2nc(-c3ccccc3)cs2)o1` stands “inactive”; under `CC1CCN(S(=O)(=O)c2ccc(C(=O)Nc3nnc(-c4ccccc4)o3)cc2)CC1`, “inactive”; under `CC1CCN(S(=O)(=O)c2ccc(C(=O)Nc3nnc(-c4cccs4)o3)cc2)CC1`, “inactive”. Under `O=C(Nc1nc(-c2ccncc2)cs1)c1ccco1` stands “inactive”; under `CC1CCN(S(=O)(=O)c2ccc(C(=O)Nc3nnc(C4CC4)o3)cc2)CC1`, “inactive”; under `CC1CCN(S(=O)(=O)c2ccc(C(=O)Nc3nnc(-c4ccno4)o3)cc2)CC1`, “inactive”. Turning to `Cc1c(C(=O)N(C)C)sc2nc(-c3ccccn3)[nH]c(=O)c12`, the molecule was called inactive.

In the case of `Cc1nnc(NC(=O)c2ccc(S(=O)(=O)N3CCCCC3)cc2)o1`, the molecule was called inactive. For `O=C(CSc1ccc(-c2ccccn2)nn1)N1CCCC1` the value was “inactive”.

For the molecule `FC(F)(F)c1cc(-c2nn[nH]n2)cc(C(F)(F)F)c1`, the call was inactive. For `CC1CCCN(S(=O)(=O)c2ccc(C(=O)Nc3nnc(C4=COCCO4)o3)cc2)C1` (centres undefined) the value was “inactive”; for `O=C(Nc1nnc(C2=COCCO2)o1)c1ccc(S(=O)(=O)N2CCCCC2)cc1`, “inactive”; for `CC(C)Cc1nnc(NC(=O)c2cccc(S(=O)(=O)N3CCOCC3)c2)s1`, “inactive”.

`O=C(CSc1ccc(-c2ccccn2)nn1)Nc1nccs1`: the molecule was classed as inactive. For `CC1CC(C)CN(S(=O)(=O)c2ccc(C(=O)Nc3nnc(C4=COCCO4)o3)cc2)C1` (centres undefined), the call was inactive. Consider `CC1CCN(S(=O)(=O)c2ccc(C(=O)Nc3nnc(-c4ccco4)o3)cc2)CC1`, for which the molecule was called inactive.

Consider `COC(=O)c1ccc(NC(=O)CSc2ccc(-c3ccccn3)nn2)cc1`, for which the call was inactive.

For `O=C(CSc1ccc(-c2ccccn2)nn1)NC1CCCCC1`, the molecule was classed as inactive. With `Cc1ccc(S(=O)(=O)CCc2nnc(NC(=O)c3ccccc3)s2)cc1`, the molecule was classed as inactive.
